# Results filed as inconclusive are left out. A call without a number means that no potency is given here. Unmarked numbers belong to inactive results. The source made the active and inactive calls. Unless noted, the call rests on the fitted dose curve; in most records, active means well fitted curve in the direction sought with a large enough effect; inconclusive means small, poorly fitted or top-dose-only effect, or another doubt; inactive means no such curve, though single readings can be large; an effect the other way counts as inactive or inconclusive.
# How the values were obtained:
# [1] = biological target: Calcium and integrin-binding protein 1 (Homo sapiens) (UniProt Q99828); test: Primary qHTS for Identification of Calcium Integrin Binding Protein 1 (CIB1) Competitor (AID 1508620);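 further: GST tagged CIB1 binding a fluorescein labelled alphaIIb integrin peptide tracer; top concentration of the series differs between compounds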
# Sequence of Calcium and integrin-binding protein 1 (Homo sapiens) (Q99828 whole entry, looked up): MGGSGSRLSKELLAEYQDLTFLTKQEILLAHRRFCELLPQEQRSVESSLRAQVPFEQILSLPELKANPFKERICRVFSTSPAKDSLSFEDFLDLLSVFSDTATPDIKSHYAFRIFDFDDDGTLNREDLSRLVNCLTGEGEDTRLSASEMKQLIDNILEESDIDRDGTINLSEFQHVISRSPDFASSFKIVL
# Outline: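 Fluorescence polarization competition: CIB1-GST (1 uM final) preincubated with compound 15 min at room temperature, then FITC-labeled alphaIIb peptide (100 nM final) added for another 15 min. Polarization read at Ex 480/Em 540.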
# [2] = Primary qHTS for small molecule stabilizers of the endoplasmic reticulum resident proteome: Secreted ER Calcium Modulated Protein (SERCaMP) assay (AID 1508630)
# Outline: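 The SH-SY5Y reporter protocol was run at 3 concentrations up to 38.3 uM (primary) or 11 concentrations (follow-up): 16 h compound, 100 nM thapsigargin for 4 h, then extracellular luciferase luminescence.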
# [3] = biological target: Cytochrome P450 2D6 (Homo sapiens) (UniProt P10635); test: Cytochrome P450 family 2 subfamily D member 6 (CYP2D6) small molecule antagonists: luciferase biochemical (cell-free) qHTS assay (AID 1645840; active means well fitted curve in the direction sought with a large enough effect in the repeat runs; an effect the other way counts as inactive or inconclusive; further: nearly all actives have a fitted effect of over 55% in size; further: potency means the concentration at half of the fitted maximal effect)
# Sequence of Cytochrome P450 2D6 (Homo sapiens) (P10635 whole entry, looked up): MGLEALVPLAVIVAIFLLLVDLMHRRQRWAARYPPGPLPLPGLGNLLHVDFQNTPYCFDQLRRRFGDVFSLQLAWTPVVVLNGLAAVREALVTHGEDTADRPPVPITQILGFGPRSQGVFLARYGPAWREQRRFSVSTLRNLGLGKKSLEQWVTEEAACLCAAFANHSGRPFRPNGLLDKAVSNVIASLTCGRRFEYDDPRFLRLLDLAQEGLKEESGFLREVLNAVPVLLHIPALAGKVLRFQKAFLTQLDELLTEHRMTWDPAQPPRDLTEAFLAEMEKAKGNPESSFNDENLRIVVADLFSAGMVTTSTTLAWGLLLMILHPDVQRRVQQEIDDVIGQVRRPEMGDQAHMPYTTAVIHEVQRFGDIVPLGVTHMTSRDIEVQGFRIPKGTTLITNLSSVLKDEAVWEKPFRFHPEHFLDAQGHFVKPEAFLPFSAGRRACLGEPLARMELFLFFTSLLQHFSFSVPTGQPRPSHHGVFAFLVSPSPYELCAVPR
# Outline: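 P450-Glo CYP2D6 system: proluciferin substrate converted by enzyme to luciferin, read by luminescence proportional to activity. Enzyme-substrate mix with compound 10 min at room temperature, then NADPH regeneration 1 h before detection reagent.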
# [4] = biological target: Cytochrome P450 2C9 (Homo sapiens) (UniProt P11712); test: Cytochrome P450 family 2 subfamily C member 9 (CYP2C9) small molecule antagonists: luciferase biochemical (cell-free) qHTS assay (AID 1645842; active means well fitted curve in the direction sought with a large enough effect in the repeat runs; an effect the other way counts as inactive or inconclusive; further: nearly all actives have a fitted effect of over 55% in size; further: potency means the concentration at half of the fitted maximal effect)
# Sequence of Cytochrome P450 2C9 (Homo sapiens) (P11712 whole entry, looked up): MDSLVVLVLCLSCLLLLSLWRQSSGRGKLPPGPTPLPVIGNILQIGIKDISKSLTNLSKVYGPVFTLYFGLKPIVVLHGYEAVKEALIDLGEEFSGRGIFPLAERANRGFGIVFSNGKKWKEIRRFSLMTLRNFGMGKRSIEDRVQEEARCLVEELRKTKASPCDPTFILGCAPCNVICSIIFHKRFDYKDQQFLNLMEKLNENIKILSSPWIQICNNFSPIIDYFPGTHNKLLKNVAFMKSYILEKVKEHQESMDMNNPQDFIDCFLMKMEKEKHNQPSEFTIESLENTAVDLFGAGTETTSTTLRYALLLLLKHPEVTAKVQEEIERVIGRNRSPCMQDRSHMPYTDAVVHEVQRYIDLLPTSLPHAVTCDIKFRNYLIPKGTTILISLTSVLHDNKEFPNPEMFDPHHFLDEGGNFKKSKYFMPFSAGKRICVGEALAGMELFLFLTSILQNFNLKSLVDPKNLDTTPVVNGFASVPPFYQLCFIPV
# Outline: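 P450-Glo CYP2C9 system: proluciferin substrate with enzyme in mix containing 0.4% BSA, 10 min at room temperature, then NADPH regeneration solution added and incubated 1 h at 37C. Detection reagent stopped reaction; luminescence read after 20 min as RLU.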
# [5] = A High-Content qHTS Against Drug Library for the Identification of Small Molecules that Inhibit DYT1 Early Onset Primary Dystonia-Associated Cell Pathology (AID 1645839; calls by dose curve; further: potency means the concentration at half of the fitted maximal effect; on % pathology change, negative = correction: series mostly up to about 46 µM)
# Outline: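 Induced EGFP-delE TorsinA cells are imaged after 48 h of compound treatment. Punctate fusion-protein distribution gives the %pathology value, while nuclei counts flag toxicity. Wild-type EGFP-hTOR1A cells define the normal pattern.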
# [6] = biological target: Cytochrome P450 3A4 (Homo sapiens) (UniProt P08684); test: Cytochrome P450 family 3 subfamily A member 4 (CYP3A4) small molecule antagonists: luciferase qHTS assay (AID 1645841; active means well fitted curve in the direction sought with a large enough effect in the repeat runs; an effect the other way counts as inactive or inconclusive; further: nearly all actives have a fitted effect of over 45% in size; further: potency means the concentration at half of the fitted maximal effect)
# Sequence of Cytochrome P450 3A4 (Homo sapiens) (P08684 whole entry, looked up): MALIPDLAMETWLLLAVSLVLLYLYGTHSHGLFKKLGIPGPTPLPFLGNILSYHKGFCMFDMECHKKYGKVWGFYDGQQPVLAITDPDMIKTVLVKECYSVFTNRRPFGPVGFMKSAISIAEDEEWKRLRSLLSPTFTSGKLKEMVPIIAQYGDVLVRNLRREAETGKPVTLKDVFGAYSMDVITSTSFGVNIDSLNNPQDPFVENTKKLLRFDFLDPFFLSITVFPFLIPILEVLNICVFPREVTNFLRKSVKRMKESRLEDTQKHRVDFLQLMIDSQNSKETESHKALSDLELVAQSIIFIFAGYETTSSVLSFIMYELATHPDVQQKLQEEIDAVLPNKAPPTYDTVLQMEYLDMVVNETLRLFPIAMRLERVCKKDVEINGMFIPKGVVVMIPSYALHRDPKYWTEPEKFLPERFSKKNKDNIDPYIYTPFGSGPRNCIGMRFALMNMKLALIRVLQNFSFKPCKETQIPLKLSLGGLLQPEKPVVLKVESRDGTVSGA
# Outline: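 P450-Glo CYP3A4 enzyme with proluciferin substrate was preincubated with DMSO-dissolved compounds for 10 min at room temperature. NADPH regeneration solution started a 1 h reaction. Detection reagent stopped it, and luminescence was read after 20 min.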
smiles,measurement,setting,value
c1cc2c(cc1[C@H]1OC[C@H]3[C@H]1CO[C@H]3c1ccc3c(c1)OCO3)OCO2,outcome,[1],inactive
same,Potency,[2],inactive
O=C(N[C@@H](COc1ccc2[nH]c(=O)[nH]c2c1)c1ccccc1)c1cccn(Cc2ccc(F)c(F)c2)c1=O,outcome,[1],inactive
same,Potency,[2],inactive
same,Potency,[3],4.25 µM (active)
same,Potency,[4],0.239 µM (active)
CCC(=O)O[C@@H]1C=C2CCC3C(CCC4(C)C3CC[C@@H]4OC(=O)CC)C2CC1 (stereo partly drawn),outcome,[1],inactive
same,Potency,[2],inactive
same,Potency,[5],inactive
same,Potency,[4],19.5 µM (active)
Cc1c(N)nc([C@H](CC(N)=O)NC[C@@H](N)C(N)=O)nc1C(=O)N[C@H](C(=O)N[C@@H](C)[C@H](O)[C@@H](C)C(=O)N[C@@H](C(=O)NCCc1nc(-c2nc(C(=O)NCCC[S+](C)C)cs2)cs1)[C@@H](C)O)C(O[C@H]1O[C@H](CO)[C@H](O)[C@@H](O)[C@@H]1O[C@H]1O[C@H](CO)[C@@H](O)[C@H](OC(N)=O)[C@H]1O)c1cnc[nH]1 (stereo partly drawn),outcome,[1],inactive
same,Potency,[2],inactive
CCNC(=O)CC1N=C(c2ccc(Cl)cc2)c2cc(OC)ccc2-n2c(C)nnc21 (stereo not drawn),outcome,[1],inactive
same,Potency,[2],inactive
C1CCC(NC2CCCCC2)CC1,outcome,[1],inactive
same,Potency,[2],inactive
same,Potency,[5],inactive
same,Potency,[3],1.23 µM (active)
same,Potency,[4],inactive
Cc1cc(O)ccc1Cl,outcome,[1],inactive
same,Potency,[2],inactive
same,Potency,[5],inactive
same,Potency,[3],inactive
same,Potency,[4],inactive
C[C@@H]1[C@H](O)[C@@H](C)C=CC=CCCC=CC=CC=CC=C[C@H](O[C@H]2O[C@@H](C)[C@H](O)[C@@H](N)[C@@H]2O)CC2O[C@](O)(C[C@@H](O)[C@H](O)CC[C@@H](O)C[C@@H](O)C[C@@H](O)CC(=O)O[C@H]1C)C[C@H](O)[C@H]2C(=O)O,outcome,[1],inactive
same,Potency,[2],inactive
C[C@]12CC[C@H]3[C@@H](CCC4=CC(=O)CC[C@@]43C)[C@H]1CC[C@H]2OC(=O)CCC1CCCC1,outcome,[1],inactive
same,Potency,[2],inactive
O=C1C=CC[C@@H]2[C@H]3CCCN4CCC[C@@H](CN12)[C@@H]34,outcome,[1],inactive
same,Potency,[2],inactive
C[C@@H]1CC[C@H]2[C@@H](C)C(=O)O[C@@H]3O[C@@]4(C)CC[C@H]1[C@]32OO4,outcome,[1],inactive
same,Potency,[2],inactive
CC(C)(C)C(O)C(Oc1ccc(Cl)cc1)n1cncn1 (stereo not drawn),outcome,[1],inactive
same,Potency,[2],inactive
same,Potency,[5],inactive
same,Potency,[4],21.2 µM (active)
O=C(O)c1cc(Oc2ccc(C(F)(F)F)cc2Cl)ccc1[N+](=O)[O-],outcome,[1],inactive
same,Potency,[2],inactive
same,Potency,[5],inactive
CCCCCC[C@H]1C(=O)O[C@H](C)[C@H](NC(=O)c2cccc(NC=O)c2O)C(=O)O[C@@H](C)[C@@H]1OC(=O)CC(C)C,outcome,[1],inactive
same,Potency,[2],inactive
CC1=C(C(=O)O)N2C(=O)[C@@H](N)[C@H]2SC1,outcome,[1],inactive
same,Potency,[2],inactive
same,"% pathology change, negative = correction",[5],1.33% [at 19.1 µM]
same,Potency,[3],inactive
same,Potency,[4],inactive
CCCN(CCC)c1c([N+](=O)[O-])cc(S(N)(=O)=O)cc1[N+](=O)[O-],outcome,[1],inactive
same,Potency,[2],inactive
same,Potency,[5],28.2 µM (active)
same,Potency,[3],29.1 µM (active)
same,Potency,[6],8.44 µM (active)
same,Potency,[4],3.77 µM (active)
CC(C)[C@H]1C(=O)N[C@H](CO)Cc2c[nH]c3cccc(c23)N1C,outcome,[1],inactive
same,Potency,[2],inactive
COC(=O)c1cncn1C(C)c1ccccc1 (stereo not drawn),outcome,[1],inactive
same,Potency,[2],inactive
same,Potency,[5],inactive
same,Potency,[3],7.76 µM (active)
same,Potency,[4],11 µM (active)
O=C(O)C(Cl)Cl,outcome,[1],inactive
same,Potency,[2],inactive
same,Potency,[5],inactive
same,Potency,[3],inactive
same,Potency,[4],inactive
Fc1cc(Br)ccc1CBr,outcome,[1],inactive
same,Potency,[2],inactive
same,Potency,[5],inactive
same,Potency,[3],inactive
same,Potency,[4],inactive
O=C(O)COc1ccccc1,outcome,[1],inactive
same,Potency,[2],inactive
same,Potency,[5],inactive
same,Potency,[3],inactive
same,Potency,[4],inactive
O=S(=O)(O)C(F)(F)C(F)(F)C(F)(F)C(F)(F)F,outcome,[1],inactive
same,Potency,[2],inactive
same,Potency,[5],inactive
same,Potency,[3],inactive
same,Potency,[4],18.9 µM (active)
COc1cc2cc(c1Cl)N(C)C(=O)C[C@H](OC(=O)C(C)C)[C@]1(C)O[C@H]1[C@H](C)[C@@H]1C[C@@](O)(NC(=O)O1)[C@H](OC)C=CC=C(C)C2,outcome,[1],inactive
same,Potency,[2],inactive
CN1[C@H]2CC(O)C[C@H]1[C@H]1O[C@H]12 (stereo partly drawn),outcome,[1],inactive
same,Potency,[2],inactive
O=S(=O)(c1ccc(Cl)cc1)c1ccc(Cl)cc1,outcome,[1],inactive
same,Potency,[2],inactive
same,Potency,[5],inactive
same,Potency,[4],27.8 µM (active)
COC[C@H]1OC(=O)c2coc3c2[C@@]1(C)C1=C(C3=O)[C@@H]2CC[C@H](O)[C@@]2(C)C[C@@H]1OC(C)=O,outcome,[1],inactive
same,Potency,[2],inactive
CN[C@@H]1Cc2cccc3[nH]c(=O)n(c23)C1,outcome,[1],inactive
same,Potency,[2],inactive
CCN(CC)C(=O)c1ccc(C2=CC3(CCNCC3)Oc3cccc(O)c32)cc1,outcome,[1],inactive
same,Potency,[2],inactive
CC(C)NCC(O)c1ccc([N+](=O)[O-])cc1 (stereo not drawn),outcome,[1],inactive
same,Potency,[2],inactive
same,Potency,[5],inactive
same,Potency,[6],inactive
same,Potency,[4],inactive

# Source: PubChem BioAssay (NCATS)
